# Inconclusive results are not listed. Where a call stands in place of a potency, no number is given. The source made the active and inactive calls. Calls follow the shape of the dose curve; as a rule, active = well fitted curve in the direction sought with a large enough effect; inconclusive = small, poorly fitted or top-dose-only effect, or another doubt; inactive = no such curve, though single readings can be large; an effect the other way counts as inactive or inconclusive.
# Test system: not listed separately
# Assay: Counterscreen for APE1 Inhibitors: Fluorescent Dye Displacement Validation Assay (AID 1707)
# Settings: fluorescent dye displacement from DNA; series mostly up to 57.1 µM
# Summary of the method: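 Loss of Thiazole Orange fluorescence marks promiscuous DNA binders. The dye (250 nM) is mixed with 50 nM abasic-site dsDNA in pH7.5 Tris buffer containing MgCl2, then compounds are added and emission is read once.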
# Potency is read from the fitted curve at half-maximal effect.
row,SMILES,Potency
1,CN1CCc2cc(O)c(O)cc2C(c2ccccc2)C1 (centres undefined),inactive
2,CC(C)NCC(O)COc1cccc2ccccc12 (centres undefined),inactive
3,CCCN(CC1CC1)c1nc(C)nc(Nc2c(Cl)cc(Cl)cc2Cl)c1Cl,inactive
4,Fc1ccc(C(OCCCc2cnc[nH]2)c2ccc(F)cc2)cc1,inactive
5,O=C(O)[C@@H]1C[C@H](C(=O)O)N1,inactive
6,CC(=O)N[C@H](C(=O)O)C(C)(C)SN=O,inactive
7,NC(=O)C(=O)O,inactive
8,C[N+](C)(CCCCCC[N+](C)(C)CCCN1C(=O)c2cccc3cccc(c23)C1=O)CCCN1C(=O)c2cccc3cccc(c23)C1=O,5.62 µM (active)
9,NCCCCC(=O)O,inactive
10,C[C@@H](CN1CCC(Cc2ccccc2)CC1)[C@@H](O)c1ccc(O)cc1,inactive
11,CC(C)NC[C@H](O)COc1cccc2[nH]ccc12,inactive
12,NCCSSCCN,inactive

# Target: Endonuclease 4 (Escherichia coli (strain K12)) (UniProt P0A6C1)
# Assay: Counterscreen for APE1 Inhibitors: qHTS Validation Assay for Inhibitors of Endonuclease IV (AID 1708)
# Settings: E. coli endonuclease IV, DNA cleavage fluorescence; series mostly up to 57.1 µM
# Summary of the method: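 Enzyme (2 nM) + compound, 15 min RT; add 50 nM TAMRA/BHQ-2 THF-site dsDNA; kinetic read ex525/em598, 3 reads/60 s; activity = read 3 − read 1. Buffer Tris pH 7.5, 50 mM NaCl, 2 mM MgCl2, DTT, Tween-20.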
row,SMILES,Potency
1,Oc1cc2c(cc1O)CN(C(=S)NCCc1ccc(Cl)cc1)CCC2,inactive
2,CC1(C)CCC=[N+]1[O-],inactive
3,CC12C(=O)OC(=O)C1(C)C1CCC2O1 (centres undefined),inactive
4,COc1cc(C(O)CO)ccc1OS(=O)(=O)O (centres undefined),inactive
5,COc1ccccc1CNCCCCCCNCCCCCCCCNCCCCCCNCc1ccccc1OC,inactive
6,O=C(Nc1cccc(C(=O)Nc2ccc(S(=O)(=O)O)c3cc(S(=O)(=O)O)cc(S(=O)(=O)O)c23)c1)Nc1cccc(C(=O)Nc2ccc(S(=O)(=O)O)c3cc(S(=O)(=O)O)cc(S(=O)(=O)O)c23)c1,8.91 µM (active)
7,COc1cc2nc(N3CCN(C(=O)OCc4ccccc4)C(C(=O)NC(C)(C)C)C3)nc(N)c2cc1OC (centres undefined),inactive
8,O=c1[nH]c2cc([N+](=O)[O-])c([N+](=O)[O-])cc2[nH]c1=O,inactive
9,O=S(=O)(c1cccc2c(I)cccc12)N1CCCNCC1,inactive
10,O=C(O)[C@@H]1C[C@@H](C(=O)O)N1,inactive
11,N#C/C(=C\c1ccc(O)c(O)c1)C(=O)NCc1ccccc1,inactive
12,CCCCCCCCCCCCCCCCCC(=O)NCC(COP(=O)([O-])OCC[N+](C)(C)C)OCC (centres undefined),inactive
13,CN1CCC[C@H]1c1cccnc1,inactive
14,O=C(O)c1cc(=O)c2c(Cl)cc(Cl)cc2[nH]1,inactive
15,O=C(Nc1ccccc1)c1cc([N+](=O)[O-])ccc1Cl,inactive
16,CN1CCc2cc(O)c(O)cc2C(c2ccccc2)C1 (centres undefined),inactive
17,CC(C)NCC(O)COc1cccc2ccccc12 (centres undefined),inactive
18,CCCN(CC1CC1)c1nc(C)nc(Nc2c(Cl)cc(Cl)cc2Cl)c1Cl,inactive
19,Fc1ccc(C(OCCCc2cnc[nH]2)c2ccc(F)cc2)cc1,inactive
20,O=C(O)[C@@H]1C[C@H](C(=O)O)N1,inactive
21,CC(=O)N[C@H](C(=O)O)C(C)(C)SN=O,inactive
22,NC(=O)C(=O)O,inactive
23,C[N+](C)(CCCCCC[N+](C)(C)CCCN1C(=O)c2cccc3cccc(c23)C1=O)CCCN1C(=O)c2cccc3cccc(c23)C1=O,inactive
24,NCCCCC(=O)O,inactive
25,C[C@@H](CN1CCC(Cc2ccccc2)CC1)[C@@H](O)c1ccc(O)cc1,inactive
26,NCCSSCCN,inactive

# Test system: not listed separately
# Assay: qHTS for differential inhibitors of proliferation of Plasmodium falciparum line 7G8 (AID 1815);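 also: parasite growth measured after three days of incubation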
# Settings: Plasmodium falciparum 7G8 proliferation inhibition; series mostly up to 28.7 µM
row,SMILES,Potency
1,Oc1cc2c(cc1O)CN(C(=S)NCCc1ccc(Cl)cc1)CCC2,8.91 µM (active)
2,CC1(C)CCC=[N+]1[O-],inactive
3,CC12C(=O)OC(=O)C1(C)C1CCC2O1 (centres undefined),3.98 µM (active)
4,COc1cc(C(O)CO)ccc1OS(=O)(=O)O (centres undefined),inactive
5,COc1ccccc1CNCCCCCCNCCCCCCCCNCCCCCCNCc1ccccc1OC,1.41 µM (active)
6,O=C(Nc1cccc(C(=O)Nc2ccc(S(=O)(=O)O)c3cc(S(=O)(=O)O)cc(S(=O)(=O)O)c23)c1)Nc1cccc(C(=O)Nc2ccc(S(=O)(=O)O)c3cc(S(=O)(=O)O)cc(S(=O)(=O)O)c23)c1,inactive
7,COc1cc2nc(N3CCN(C(=O)OCc4ccccc4)C(C(=O)NC(C)(C)C)C3)nc(N)c2cc1OC (centres undefined),2.82 µM (active)
8,O=c1[nH]c2cc([N+](=O)[O-])c([N+](=O)[O-])cc2[nH]c1=O,inactive
9,O=S(=O)(c1cccc2c(I)cccc12)N1CCCNCC1,inactive
10,O=C(O)[C@@H]1C[C@@H](C(=O)O)N1,inactive
11,N#C/C(=C\c1ccc(O)c(O)c1)C(=O)NCc1ccccc1,12.6 µM (active)
12,CCCCCCCCCCCCCCCCCC(=O)NCC(COP(=O)([O-])OCC[N+](C)(C)C)OCC (centres undefined),inactive
13,CN1CCC[C@H]1c1cccnc1,inactive
14,O=C(O)c1cc(=O)c2c(Cl)cc(Cl)cc2[nH]1,inactive
15,O=C(Nc1ccccc1)c1cc([N+](=O)[O-])ccc1Cl,8.91 µM (active)
16,CN1CCc2cc(O)c(O)cc2C(c2ccccc2)C1 (centres undefined),11.2 µM (active)
17,CC(C)NCC(O)COc1cccc2ccccc12 (centres undefined),4.47 µM (active)
18,CCCN(CC1CC1)c1nc(C)nc(Nc2c(Cl)cc(Cl)cc2Cl)c1Cl,3.55 µM (active)
19,Fc1ccc(C(OCCCc2cnc[nH]2)c2ccc(F)cc2)cc1,1.58 µM (active)
20,O=C(O)[C@@H]1C[C@H](C(=O)O)N1,inactive
21,CC(=O)N[C@H](C(=O)O)C(C)(C)SN=O,inactive
22,NC(=O)C(=O)O,inactive
23,C[N+](C)(CCCCCC[N+](C)(C)CCCN1C(=O)c2cccc3cccc(c23)C1=O)CCCN1C(=O)c2cccc3cccc(c23)C1=O,0.794 µM (active)
24,NCCCCC(=O)O,inactive
25,C[C@@H](CN1CCC(Cc2ccccc2)CC1)[C@@H](O)c1ccc(O)cc1,10 µM (active)
26,NCCSSCCN,inactive

# — PubChem BioAssay (NCATS)
